Results filed as inconclusive are left out. Active and inactive are the calls of the source. Calls follow the shape of the dose curve; as a rule, active = well fitted cell-killing curve with a large enough effect; inconclusive = small, poorly fitted or top-dose-only effect; inactive = flat fitted curve, though single readings scatter.
Assay: DAPI mCherry counterscreen qHTS for Zika virus inhibitors; also: nearly all actives have a fitted effect of over 55% in size
Conditions: Vero cells, DAPI nuclear count cytotoxicity, imaging 48-72 h, infected with Zika reporter virus, MOI 1; series mostly up to 32.6 µM
In short: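 Vero cells (5,000/well), plated overnight, given compounds then recombinant ZIKV-mCherry at MOI 1 for 48-72 hrs at 37 degrees C; PFA-fixed, Hoechst-stained and imaged; nuclei counted and mCherry-positive cells scored as percent infection.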
Potency is read from the fitted curve at half-maximal effect.

SMILES | Potency
Nc1c(N=Nc2ccc([N+](=O)[O-])cc2)c(S(=O)(=O)O)cc2cc(S(=O)(=O)O)c(/C=C/c3ccccc3)c(O)c12 | inactive
CN(Cc1ccc(C(=O)O)cc1)c1ccc(OCc2c(-c3c(Cl)cccc3Cl)noc2C2CC2)nc1C(F)(F)F | 15.8 µM (active)
CCCCCCCOc1cc2c(cc1/C(C)=C/c1ccc(C(=O)O)cc1)C(C)(C)CCS2(=O)=O | 15.8 µM (active)
CCOC(=O)c1ccc(Nc2nc3ccccc3nc2NS(=O)(=O)c2ccc(Cl)cc2)cc1 | 7.94 µM (active)
Cc1c(C2(c3cc(C(C)C)c(O)c(Br)c3C)OS(=O)(=O)c3ccccc32)cc(C(C)C)c(O)c1Br | inactive
CN(CC(=O)N(Cc1ccc(C2CCCCC2)cc1)c1ccc(C(=O)O)cc1)S(=O)(=O)c1c(F)c(F)c(F)c(F)c1F | 5.62 µM (active)
Cc1nn2c(=O)cc(COC(=O)c3ccc(NC(=O)c4ccc(C(C)(C)C)cc4)cc3)nc2s1 | 28.2 µM (active)
COc1cc(Nc2nc3ccccc3nc2NS(=O)(=O)c2ccc(NC(=O)c3ccc(C)c(OC)c3)cc2)cc(OC)c1 | 4.47 µM (active)
CCCCc1nn2c(=O)cc(COC(=O)c3ccc(NC(=O)c4ccccc4Cl)cc3)nc2s1 | 22.4 µM (active)
COc1cc(Nc2nc3ccccc3nc2NS(=O)(=O)c2ccc(NC(=O)c3ccc(OC)c(C)c3)cc2)cc(OC)c1 | 6.31 µM (active)
CCCCCCOc1cc2c(cc1N(C)c1ncc(C(=O)O)cn1)C(C)(C)CCC2(C)C | 22.4 µM (active)
O=S(=O)(Nc1ccc(Cl)cc1)c1ccc(NS(=O)(=O)c2ccc3c(c2)OCCO3)cc1 | 31.6 µM (active)

Reference: PubChem BioAssay AID1347156 (National Center for Advancing Translational Sciences (NCATS), 2019)
